# According to the supplement of paper PMC10681739:
# Tests used:
# [1] = target: T1, ETS1 (UniProt P14921); assay: ETS1 binding intensity (PBM fluorescence), ETS1 alone (arbitrary fluorescence units); higher = stronger binding; conditions: ETS1 concentration 1 nM; RUNX1 concentration 0 nM
# T1 sequence: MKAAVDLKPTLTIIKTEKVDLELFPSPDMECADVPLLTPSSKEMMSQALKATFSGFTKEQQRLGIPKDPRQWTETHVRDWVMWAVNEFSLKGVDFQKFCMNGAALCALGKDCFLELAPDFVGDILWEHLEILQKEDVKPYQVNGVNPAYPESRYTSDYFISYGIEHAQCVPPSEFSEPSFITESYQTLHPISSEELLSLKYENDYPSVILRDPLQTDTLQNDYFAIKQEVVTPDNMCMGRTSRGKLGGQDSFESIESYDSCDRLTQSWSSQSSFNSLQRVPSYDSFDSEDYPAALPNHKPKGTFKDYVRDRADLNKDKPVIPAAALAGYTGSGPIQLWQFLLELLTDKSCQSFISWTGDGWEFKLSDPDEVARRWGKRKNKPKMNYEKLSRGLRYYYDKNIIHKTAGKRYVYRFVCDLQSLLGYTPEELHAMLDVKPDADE
# [2] = target: RUNX1 (UniProt Q01196); assay: RUNX1 binding intensity (PBM fluorescence), RUNX1 alone (arbitrary fluorescence units); higher = stronger binding; conditions: RUNX1 concentration 2 nM; ETS1 concentration 0 nM
# Sequence of RUNX1 (Q01196 whole entry): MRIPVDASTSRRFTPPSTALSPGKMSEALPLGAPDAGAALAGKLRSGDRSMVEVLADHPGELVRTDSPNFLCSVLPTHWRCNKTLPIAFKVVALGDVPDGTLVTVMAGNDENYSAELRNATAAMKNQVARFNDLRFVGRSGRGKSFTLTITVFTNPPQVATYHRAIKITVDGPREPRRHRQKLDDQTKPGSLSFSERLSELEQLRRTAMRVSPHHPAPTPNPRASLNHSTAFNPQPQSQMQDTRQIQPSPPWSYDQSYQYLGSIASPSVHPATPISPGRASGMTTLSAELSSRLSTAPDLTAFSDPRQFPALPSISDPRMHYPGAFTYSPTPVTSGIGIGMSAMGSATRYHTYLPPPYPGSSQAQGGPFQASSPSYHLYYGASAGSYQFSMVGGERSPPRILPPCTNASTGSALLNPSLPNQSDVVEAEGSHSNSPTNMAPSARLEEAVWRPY
# Procedure: (§1)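 Cooperative gcPBM on 36-bp genomic probes with neighbouring ETS1 and RUNX1 sites. Recombinant human RUNX1 (2 nM) was incubated alone or with ETS1 (25 nM) and detected with anti-RUNX1 antibody plus Alexa488 secondary. Values are medians over 4 replicate spots; the RUNX1+ETS1 data were normalised to the RUNX1-only data. The probes sit in constant array flanks that are not printed.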
# [3] = target: T1, ETS1; assay: ETS1 binding intensity (PBM fluorescence) in presence of RUNX1, normalised to ETS1-only experiment (arbitrary fluorescence units); higher = stronger binding; conditions: ETS1 concentration 1 nM; RUNX1 concentration 25 nM
# [4] = target: RUNX1 (UniProt Q01196); assay: RUNX1 binding intensity (PBM fluorescence) in presence of ETS1, normalised to RUNX1-only experiment (arbitrary fluorescence units); higher = stronger binding; conditions: RUNX1 concentration 2 nM; ETS1 concentration 25 nM
# Procedure: as §1
# 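Throughout, for RUNX1 binding intensity (PBM fluorescence) in presence of ETS1, normalised to RUNX1-only experiment: Full-length recombinant human ETS1 or RUNX1 bound to double-stranded 36-bp genomic probes on microarrays, detected by protein-specific primary antibody and Alexa488 secondary, spot fluorescence as median of four replicate spots.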
# 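Throughout, for RUNX1 binding intensity (PBM fluorescence), RUNX1 alone: Full-length recombinant human RUNX1 bound to double-stranded 36-bp genomic probes on a high-density microarray, scored as Alexa488 fluorescence per spot via anti-RUNX1 antibody, median of four replicate spots.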
sequence,measurement,setting,value
CATAGGAAGTGCTCAGCTCTCCTCCACCGCAAGTTT,ETS1 binding intensity,[1],452
same,RUNX1 binding intensity,[2],806
same,ETS1 binding intensity,[3],2190
same,RUNX1 binding intensity,[4],879
GTGTGGAAGGAGGAAGCGAGAATGTGGTTACTTAGG,ETS1 binding intensity,[1],718
same,RUNX1 binding intensity,[2],868
same,ETS1 binding intensity,[3],1890
same,RUNX1 binding intensity,[4],1190
GTCTTAGGTCGGAAGTCTGTGGTCCCTGTTCACATG,ETS1 binding intensity,[1],796
same,RUNX1 binding intensity,[2],835
same,ETS1 binding intensity,[3],910
same,RUNX1 binding intensity,[4],953
TCCCTTACCTTCCTGCTGCCACCAAACCACCAAACC,ETS1 binding intensity,[1],460
same,RUNX1 binding intensity,[2],2510
same,ETS1 binding intensity,[3],1040
same,RUNX1 binding intensity,[4],3260
GGCGGCTTCCGGGATCTGCCTGGCGGTTGCTTTGTC,ETS1 binding intensity,[1],568
same,RUNX1 binding intensity,[2],729
same,ETS1 binding intensity,[3],525
same,RUNX1 binding intensity,[4],2140
GGGCTCCCAGAAGGATGTGGTTTCTGAGTACGTTGG,ETS1 binding intensity,[1],582
same,RUNX1 binding intensity,[2],906
same,ETS1 binding intensity,[3],3520
same,RUNX1 binding intensity,[4],1260
TGCGCCGCGGAACCCGGAAGTGGTCACGGAGCTCGG,ETS1 binding intensity,[1],10600
same,RUNX1 binding intensity,[2],766
same,ETS1 binding intensity,[3],23400
same,RUNX1 binding intensity,[4],3970
GGCAACCTGAGCTTCCGTGTAAAACCACAGTGTGAC,ETS1 binding intensity,[1],372
same,RUNX1 binding intensity,[2],1100
same,ETS1 binding intensity,[3],964
same,RUNX1 binding intensity,[4],1290
CAGTGCCAGCCGGAACTTGTGGTTCGGACCGTGGGT,ETS1 binding intensity,[1],882
same,RUNX1 binding intensity,[2],1040
same,ETS1 binding intensity,[3],2100
same,RUNX1 binding intensity,[4],1420
GGAGCAAGGATGACAGGATGTGGCTTAGGGGGAGGC,ETS1 binding intensity,[1],5020
same,RUNX1 binding intensity,[2],708
same,ETS1 binding intensity,[3],7820
same,RUNX1 binding intensity,[4],1000
TGCAATTGGCAGACAGGAAACCGCGGCGTTTTCTGG,ETS1 binding intensity,[1],5340
same,RUNX1 binding intensity,[2],764
same,ETS1 binding intensity,[3],13500
same,RUNX1 binding intensity,[4],1440
TCCAGGCATTTCCCCCATGTTGGCTCACCGCACTAT,ETS1 binding intensity,[1],416
same,RUNX1 binding intensity,[2],1260
same,ETS1 binding intensity,[3],594
same,RUNX1 binding intensity,[4],1290
GAGCTGCTCCGGAAGGGTGGTGTGTGGTCAACCTTG,ETS1 binding intensity,[1],759
same,RUNX1 binding intensity,[2],876
same,ETS1 binding intensity,[3],1520
same,RUNX1 binding intensity,[4],1050
ACTGAAAACAGCACAGGATGTGGTCTGCCAGGTGCC,ETS1 binding intensity,[1],4270
same,RUNX1 binding intensity,[2],752
same,ETS1 binding intensity,[3],10100
same,RUNX1 binding intensity,[4],1440
AGAAGCTTCTACAGGAAACCACTAATGGAGACAGAG,ETS1 binding intensity,[1],1440
same,RUNX1 binding intensity,[2],782
same,ETS1 binding intensity,[3],1970
same,RUNX1 binding intensity,[4],958
CAAAAGTGCTTCCTCTCGAGGGGTTGTGGTTCTTAC,ETS1 binding intensity,[1],396
same,RUNX1 binding intensity,[2],716
same,ETS1 binding intensity,[3],520
same,RUNX1 binding intensity,[4],1070
TTCTCATCCGGCCGGCTTGCTTTCCCCTGCGGTCGT,ETS1 binding intensity,[1],394
same,RUNX1 binding intensity,[2],962
same,ETS1 binding intensity,[3],641
same,RUNX1 binding intensity,[4],1650
TGAGAAAACAGGAAGCGCCCAGTCACCACAGAAAGC,ETS1 binding intensity,[1],2910
same,RUNX1 binding intensity,[2],765
same,ETS1 binding intensity,[3],5290
same,RUNX1 binding intensity,[4],1330
CGAAGCCGGAAATGCTGAGTGTGCGGGGCCGAACGT,ETS1 binding intensity,[1],4230
same,RUNX1 binding intensity,[2],694
same,ETS1 binding intensity,[3],4980
same,RUNX1 binding intensity,[4],1220
GTACGACAGCGGGTTCCGGTGACCACGAAGGCGGCA,ETS1 binding intensity,[1],404
same,RUNX1 binding intensity,[2],938
same,ETS1 binding intensity,[3],467
same,RUNX1 binding intensity,[4],1180
TTCAGAAAAAAAGGAAGTGGTAAATTCTTGCTGATT,ETS1 binding intensity,[1],1890
same,RUNX1 binding intensity,[2],775
same,ETS1 binding intensity,[3],3620
same,RUNX1 binding intensity,[4],1500
CATCCAGGACGGAAACAGCATCCCCACCGCGGGAGC,ETS1 binding intensity,[1],775
same,RUNX1 binding intensity,[2],855
same,ETS1 binding intensity,[3],852
same,RUNX1 binding intensity,[4],1080
CGAAAGTGACCGGAAGTAACCGCCGGGCCAAGATGG,ETS1 binding intensity,[1],17800
same,RUNX1 binding intensity,[2],795
same,ETS1 binding intensity,[3],18200
same,RUNX1 binding intensity,[4],1530
CCTGTCCGGAAGTCCTGAGAGGGAATCGCCCGCAAA,ETS1 binding intensity,[1],2300
same,RUNX1 binding intensity,[2],963
same,ETS1 binding intensity,[3],5360
same,RUNX1 binding intensity,[4],1690
TCATATCCGGCAGGAATGGGTTTTGTGGCTTTGTGC,ETS1 binding intensity,[1],752
same,RUNX1 binding intensity,[2],1670
same,ETS1 binding intensity,[3],1400
same,RUNX1 binding intensity,[4],3620
CTCGTGGGTGCCGGAAGTGGAGGCGGTTGGTGGGGT,ETS1 binding intensity,[1],15200
same,RUNX1 binding intensity,[2],707
same,ETS1 binding intensity,[3],15900
same,RUNX1 binding intensity,[4],1410
GGGAGGCCCCATCCTGTGTGGCTGTGGCTTTTGCCT,ETS1 binding intensity,[1],414
same,RUNX1 binding intensity,[2],653
same,ETS1 binding intensity,[3],451
same,RUNX1 binding intensity,[4],1020
CTGCTGCCGCGAACAGGAAACCACTACAATCAGGAG,ETS1 binding intensity,[1],2840
same,RUNX1 binding intensity,[2],816
same,ETS1 binding intensity,[3],4530
same,RUNX1 binding intensity,[4],1100
AGCGCGCCGCCGACCGGATGCGGGAACTGGGCTCGG,ETS1 binding intensity,[1],11800
same,RUNX1 binding intensity,[2],715
same,ETS1 binding intensity,[3],19400
same,RUNX1 binding intensity,[4],1550
TTCATTTCTACCTTCCTGTGGTCTTTTTGCCTCCGA,ETS1 binding intensity,[1],512
same,RUNX1 binding intensity,[2],1860
same,ETS1 binding intensity,[3],470
same,RUNX1 binding intensity,[4],2320
GAGCCTGTTGCTTCCGGTTCAGAGCCCACATGCTGG,ETS1 binding intensity,[1],3070
same,RUNX1 binding intensity,[2],736
same,ETS1 binding intensity,[3],3370
same,RUNX1 binding intensity,[4],1940
AATATACGGTGAGGATGTGGGCAAAAAACAAAGAGG,ETS1 binding intensity,[1],1060
same,RUNX1 binding intensity,[2],809
same,ETS1 binding intensity,[3],1270
same,RUNX1 binding intensity,[4],965
AATCCAACACTTCCTCCTCCACCGCAGAAAGGCAAC,ETS1 binding intensity,[1],518
same,RUNX1 binding intensity,[2],1490
same,ETS1 binding intensity,[3],966
same,RUNX1 binding intensity,[4],2670
AGGCGCCGGAAAAACTACATCTCCCACAATCCTCGG,ETS1 binding intensity,[1],484
same,RUNX1 binding intensity,[2],965
same,ETS1 binding intensity,[3],396
same,RUNX1 binding intensity,[4],913
GGATGACATCCGGCACCAACTTAACCACTAATCTCA,ETS1 binding intensity,[1],615
same,RUNX1 binding intensity,[2],947
same,ETS1 binding intensity,[3],1690
same,RUNX1 binding intensity,[4],2410
GGACTTCCTGAAGCCAGATCGGTTTACCACAGTCAG,ETS1 binding intensity,[1],413
same,RUNX1 binding intensity,[2],634
same,ETS1 binding intensity,[3],599
same,RUNX1 binding intensity,[4],1860
AGCAGCTGCCAGAGGAAGTCTGCGGTCGGAACAGGC,ETS1 binding intensity,[1],1260
same,RUNX1 binding intensity,[2],1410
same,ETS1 binding intensity,[3],10800
same,RUNX1 binding intensity,[4],3400
